# Laboratory results published in PubChem BioAssay AID463173 (ICCB-Longwood Screening Facility, Harvard Medical School, 2010).
# About 4,300 (8.3%) of roughly 52,000 compounds were called active. This excerpt belongs to a sample that is enriched for actives. Values without a mark were called inactive. No stated cut-off is given here; in the data, active means survival mostly below about 52% (no sharp cut-off); inactive means mostly above about 56%.
# Test system: DeltatarO mutant
# Test: growth inhibition of S. aureus wild type versus tarO mutant, primary screen, teichoic acid synthesis inhibitors, RN4220, OD600 (AID 463173)
# Conditions: OD600, 18 h, stronger effect = lower value, screened at 18.75 µg/mL (by protocol)
row,SMILES,survival
1,O=C(Nc1cc2c(cc1C(=O)c1ccccc1Br)OCCO2)c1ccccc1,68%
2,CC(C)N(Cc1ccccc1)C(=O)CCS(=O)(=O)c1cc2c(cc1Cl)NC(=O)CO2,103%
3,COc1cc(NC(=O)Cn2cc(C(=O)c3ccc(F)cc3)c(=O)c3ccc(C)nc32)cc(OC)c1,74%
4,CCCC1N=C2c3ccccc3N=C(SCC(=O)NCCc3ccc(Cl)cc3)N2C1=O (stereo not drawn),93%
5,CCc1nnc2c(N3CCN(c4cccc(C(F)(F)F)c4)CC3)nc3ccccc3n12,108%
6,CCCn1c(CCC(=O)Nc2ccc(OCC)cc2)nc2cccnc21,93%
7,COc1cccc(CNC(=O)CCS(=O)(=O)c2ccc3c(c2)CC(C)N3C(=O)C2CC2)c1 (stereo not drawn),20% (active)
8,CCOC(=O)c1c(NC(=O)c2cc(-c3ccc(OC)cc3)on2)sc(C)c1C,45% (active)
9,CCCS(=O)(=O)Nc1cc(-c2cn3cccc(C)c3n2)ccc1C,59%
10,O=c1cc(-c2ccccc2)nc(SCc2nc(-c3ccc(Cl)cc3)no2)[nH]1,69%
11,CCn1c2ccccc2c2cc(NC(=O)COc3cc(C)ccc3C)ccc21,29% (active)
12,COc1cc(NC(=O)CSc2nc3ncccc3o2)cc(OC)c1,64%
13,CSc1ncc(C(=O)NCc2ccccc2)c(-c2ccccc2)n1,37% (active)
14,O=C(O)CN1C(=O)/C(=c2\sc3nc4ccccc4n3c2=O)c2ccccc21,81%
15,COc1ccccc1NC(=O)c1sc2ncn(Cc3ccccc3Cl)c(=O)c2c1C,99%
16,CCN1C(=O)c2ccccc2Sc2ccc(NC(=O)c3ccc(C#N)cc3)cc21,102%
17,O=C(CN1C(=O)COc2ccc(S(=O)(=O)Nc3ccccc3)cc21)Nc1cccc(Cl)c1,96%
18,COc1ccc2nc(SCC(=O)O)[nH]c2c1,104%
19,Cc1ccc(C)c(-n2cc(-c3ccccc3)nc2SCC(=O)Nc2ccccc2)c1,96%
20,Cc1ccccc1Nc1c(-c2ccc(Cl)s2)nc2cccc(C)n12,99%

row,SMILES,survival
1,Cc1ccc(C)c(Cn2c(=O)cc(C)c3c(C)nn(C)c32)c1,91%
2,Cc1ccc(C2=NN(CC(=O)NCCC(C)C)C(=O)CC2)cc1,37% (active)
3,O=C(c1cccnc1)N1CCN(CCN2C(=O)C3C4C=CC(C4)C3C2=O)CC1 (stereo not drawn),89%
4,COc1ccc(-c2nc(C)c(CCNC(=O)c3cccc(C)c3)s2)cc1OC,86%
5,COc1cc(/C=C/c2nc(C#N)c(NC3CCCCC3)o2)cc(OC)c1OC,32% (active)
6,CCc1cccc(NC(=O)Cn2c(=O)n(CC(=O)NCCc3ccccc3)c(=O)c3ccccc32)c1,102%
7,CCc1ccc(NC(=O)Cn2c(=O)n(CCCC(=O)NCc3ccc4c(c3)OCO4)c(=O)c3ccccc32)cc1,93% (active)
8,CCCCN(C)C(=O)C1CCCN(c2ncnc3onc(-c4ccc(F)cc4)c23)C1 (stereo not drawn),77%
9,CS(=O)(=O)N1CCc2cc(C(=O)N3CCN(c4ccccc4F)CC3)ccc21,45%
10,COc1ccc(Nc2ncnc3c2cnn3-c2ccc(C)cc2)cc1Cl,128%
11,CCc1ccc2oc(C(=O)Nc3c(C)n(C)n(-c4ccccc4)c3=O)cc(=O)c2c1,97%
12,Cc1cccc(C)c1-n1ncc(C(=O)NCCCN2CCCCC2)c1C1CCN(C(=O)OC(C)(C)C)CC1,89%
13,COc1cccc(-c2nnc(SCC(=O)NC3CCCCC3)o2)c1,73%
14,COc1ccc(S(=O)(=O)Nc2ccc3oc4c(c3c2)CCCC4)cc1,27% (active)
15,Cc1cccc(-c2nc(SCCCOc3ccc(Cl)c(C)c3)n3[nH]c(=O)cc3n2)c1,72%
16,CCCCNc1oc(-c2ccc(COc3ccccc3C)o2)nc1C#N,112%
17,Cc1ncc(CO)c2c1Oc1nc(-c3ccc(F)cc3)nc(SCc3ccc(F)cc3Cl)c1C2,58%
18,CCOc1ccc(CNC(=O)CCCn2c(=O)c3cccn3c3ccccc32)cc1,55%
19,CC(=O)c1ccc(NC(=O)c2ccc(NC(=O)CCS(=O)(=O)c3cccs3)cc2)cc1,69%
20,Cc1cc(C)c2nc(N(Cc3cccnc3)C(=O)CCS(=O)(=O)c3ccccc3)sc2c1,83%

row,SMILES,survival
1,Cc1ccc(-n2c(=O)c3sccc3n(Cc3cc(=O)n4ccccc4n3)c2=O)cc1,63% (active)
2,CCS(=O)(=O)c1ncc(N(Cc2ccccc2)Cc2ccco2)c(C(=O)Nc2cccc(Cl)c2C)n1,60%
3,O=S(=O)(c1ccc(Br)cc1)c1nnn2c1nc(NC1CCCCCC1)c1sccc12,63%
4,CCN1CCN(c2cc(C)c3cc(NC(=O)/C=C/c4cccc(Cl)c4)ccc3n2)CC1,44% (active)
5,Cc1c(Cl)cccc1-n1ncc(C(=O)Nc2ccc3c(c2)OCCO3)c1C1CCN(C(=O)OC(C)(C)C)CC1,102%
6,Cc1ccccc1CNC(=O)CCSCc1cnn(-c2ccccc2)c1-n1cccc1,64%
7,CN1C(=O)/C(=C/c2cccs2)SC1=S,113%
8,CCN(c1ccc(Cl)cc1)S(=O)(=O)c1nnc(NC(=O)C2CCCCC2)s1,74%
9,O=C(Nc1cccc(F)c1)[C@@H](c1ccccc1)N1Cc2ccccc2C1=O,46% (active)
10,CCCN1C2CCCC1CC(NC(=O)NC1CCCCC1)C2 (stereo not drawn),59%
11,CC(=O)c1cccc(Nc2ncnc3c2cnn3C)c1,67%
12,CCOC(=O)Cn1c(=O)n(CC2CCCO2)c2nc(-c3ccc(CC)cc3)nc(C(N)=O)c21 (stereo not drawn),72%
13,CCOC(=O)C1CCCN(S(=O)(=O)c2ccc(Cl)cc2)C1 (stereo not drawn),95%
14,Cc1ccc(Cn2c(C(=O)O)c(CNCc3ccccc3Cl)c3ccc(C)cc32)cc1,58%
15,Cc1ccc(C2=NC(c3ccccc3)=Nc3ccc(Cl)cc3N2)cc1,89%
16,COc1ccc(CNC2CCCC2)cc1,79%
17,O=C(Cn1c(SCC(=O)N2CCc3ccccc32)nc2ccccc21)NC1CC1,77%
18,CCC(=O)N1CCc2cc(Br)cc(S(=O)(=O)NCCc3ccc(C)cc3)c21,85%
